ChEMBL document CHEMBL3433997, “St. Jude Leishmania screening dataset” (2016)

Biological target: Glucose transporter (Leishmania mexicana) (UniProt O61059)
Test: ST_JUDE_LEISH: Cytotoxicity at 2uM final concentration against transgenic Leishmania Mexicana promastigotes LmGT2 that are glucose transport deficient and complemented with the L. Mexicana glucose transporter 2. Activity is measured by DNA content using SYBR green in vitro
Type: functional

For `COc1ccc(Nc2cc(C)nc(NCc3ccc4c(c3)OCO4)n2)cc1`, which inhibition is on record?
Its inhibition is 1.69%.

`Cc1cc(C)c(C(=O)Nc2n[nH]c3nnc(-c4cccc(F)c4F)cc23)c(C)c1` was tested. Which inhibition did it give?
The inhibition was 0.28%.

`c1cncc(NCc2ccc(-c3cc4ccncc4cc3OC3CCNCC3)s2)c1` was tested. Which inhibition did it give?
Its inhibition is 4.54%.

How did the inhibition turn out when `Cc1ccc(C)c2c1[nH]c1ccc(C3=NCCN3)cc12` was run?
Its inhibition is 1.4%.

With `O=C(N[C@@H](CC1CCCCC1)C(=O)NC1CCCCC1)c1ccc(O)c(-c2cccc(C(F)(F)F)c2)c1` as the compound, how does the inhibition read?
The inhibition was -3.33%.

With `COc1cc2nc(N3CCN(c4cc(C)ccc4C)CC3)nc(N)c2cc1OC` as the compound, how does the inhibition read?
Its inhibition is 0.51%.

`COc1cccc(CCNCc2ccc(-c3cccc(CNC4CCCC4)c3)cc2)c1` was tested. Which inhibition did it give?
Its inhibition is 3.02%.

Which inhibition does the source give for `CN1CCCN(Cc2ccc(-c3ccc(NS(=O)(=O)c4cccc5cccnc45)cc3)cc2)CC1` here?
The inhibition was 0.05%.

Which inhibition does the source give for `Cc1ccc(-c2nc(NC(=O)Nc3ccc(C(F)(F)F)cc3)sc2C)cc1Cl` here?
Its inhibition is 1.54%.

How did the inhibition turn out when `N#CC(CC(=O)c1ccc(Cl)cc1)c1cccc(F)c1` (stereo not given) was run?
The inhibition was 1.13%.

Which inhibition does the source give for `O=C(N[C@@H](Cc1ccccc1)CN1CCC(Oc2ccc(F)cc2)CC1)c1ccc(OCCCN2CCCCC2)cc1` here?
Its inhibition is 13.4%.

`O=C(Cc1cccc(O)c1)Nc1ccc(-c2cccc(-c3nc4cc(C(F)(F)F)ccc4[nH]3)c2)cc1` was tested. Which inhibition did it give?
Its inhibition is 0.62%.

`Clc1ccc2c(NN=Cc3cccs3)ccnc2c1` was tested. Which inhibition did it give?
The inhibition was 2.8%.

Which inhibition does the source give for `Cc1[nH]c(C)c(-c2ccc(-c3ccccc3C(F)(F)F)nc2)c(=O)c1Br` here?
The inhibition was 0.55%.

With `Cc1c[nH]c2cc(/C=C/C(=O)NC3CCC(CCN4CCc5ccc(C#N)cc5CC4)CC3)ccc12` (stereo not given) as the compound, how does the inhibition read?
Its inhibition is 2.01%.

`COC(=O)c1cc2cccc(NC[C@@H](C)NC[C@H](O)c3cccc(Cl)c3)c2[nH]1` was tested. Which inhibition did it give?
The inhibition was 1.28%.

Which inhibition does the source give for `CNc1ccc(CNCc2cccc(-c3ccc(-c4nc5cccc(C)c5[nH]4)cc3)c2)cc1` here?
Its inhibition is 0.87%.

With `Cc1cc(N2CCN(C(=O)OC(C)(C)C)CC2)ccc1N` as the compound, how does the inhibition read?
The inhibition was 7.39%.

Which inhibition does the source give for `CC(=O)c1ccc2c(c1)C(NC(=O)c1cccc(Cl)c1Cl)C(CO)C(C)(C)O2` (stereo not given) here?
Its inhibition is -1.69%.

How did the inhibition turn out when `CN(C)CCNc1ncnc2c1[nH]c1ccc(Br)cc12` was run?
The inhibition was 1.38%.

Which inhibition does the source give for `Cc1cccc(Cl)c1S(=O)(=O)Nc1cccc(CCN2CCC(N3CCCCC3)CC2)c1` here?
Its inhibition is -2.34%.

Which inhibition does the source give for `CS(=O)(=O)N1CC2(CCN(CCC(NC(=O)/C=C/c3ccccc3)c3ccc(Cl)c(Cl)c3)CC2)c2ccccc21` (stereo not given) here?
Its inhibition is 1.25%.

With `Cc1noc(C)c1-c1ccc2c(Nc3ccc(C(F)(F)F)cc3)c(C(N)=O)cnc2c1` as the compound, how does the inhibition read?
The inhibition was -3.02%.

Which inhibition does the source give for `CC(=O)Nc1nnc(SCc2c(C)cc(C(C)(C)C)cc2C)s1` here?
Its inhibition is 1.06%.

For `O=C(/C=C/c1ccc(Cl)c(Cl)c1)NCCCCCN1CCC(NC(=O)Nc2cccc(F)c2)CC1`, which inhibition is on record?
Its inhibition is 2.29%.

How did the inhibition turn out when `Oc1ccc(Br)cc1-c1nc2ccc(Cl)cc2nc1-c1cc(Br)ccc1O` was run?
The inhibition was 2.66%.

Which inhibition does the source give for `CC(C)(C)c1ccc(-c2nc3c(ccc4nc(N)nc(N)c43)[nH]2)cc1` here?
Its inhibition is -2.76%.

For `CS(=O)(=O)c1ccc(-c2cncc(Cl)n2)cc1`, which inhibition is on record?
The inhibition was 10.2%.

Which inhibition does the source give for `Cc1ccccc1Oc1nc2ccccc2nc1SCC(=O)NC(C)C` here?
The inhibition was -1.86%.

`O=C(/C=C/c1ccc(Cl)c(Cl)c1)N1CCC(CN2CCC(c3c[nH]c4cnccc34)CC2)CC1` was tested. Which inhibition did it give?
The inhibition was 4.67%.

Which inhibition does the source give for `CC(C)(C)c1ccc(CN2CCC(NC(=O)c3ccc(-c4ccccc4Cl)s3)CC2)cc1` here?
Its inhibition is 3.18%.

Which inhibition does the source give for `Cc1cc2nc(-c3ccc(/C=C/C(=O)NC4CCCCC4)cc3)[nH]c2cc1C` here?
The inhibition was 1.51%.

For `Cc1cc(CN2CCC(C(=O)Nc3ccc(-c4nc5ccccc5[nH]4)cc3)CC2)oc1C`, which inhibition is on record?
The inhibition was 2.24%.

With `COc1cc(NC(=O)c2cccc([N+](=O)[O-])c2)cc(S(=O)(=O)c2ccc(Cl)cc2)c1` as the compound, how does the inhibition read?
The inhibition was 0.68%.

For `Cc1cc(N/N=C/c2cccc([N+](=O)[O-])c2)c2ccccc2n1`, which inhibition is on record?
Its inhibition is 4.98%.

Which inhibition does the source give for `Cc1nc2nc(N)nc(N)c2c(C)c1Cc1cccc(C(F)(F)F)c1` here?
Its inhibition is -2.32%.

`COc1ccc(NC(=O)/C=C/c2ccccc2Cl)cc1OCCN1CCC(N2CCCC2)CC1` was tested. Which inhibition did it give?
Its inhibition is 4.44%.

`O=C(Nc1ccc2c(c1)CCN2C1CCN(Cc2ccc(C(F)(F)F)cc2F)C1)c1ccco1` (stereo not given) was tested. Which inhibition did it give?
The inhibition was 1.6%.

Which inhibition does the source give for `CN(C)CCNC(=O)[C@H](CC1CCCCC1)NC(=O)c1ccc(O)c(-c2ccc(Cl)c(Cl)c2)c1` here?
Its inhibition is 1.78%.

With `O=C(NCc1cc2c(cc1Cl)OCO2)c1ccc(CNC2CCN(Cc3ccccc3)CC2)cc1` as the compound, how does the inhibition read?
Its inhibition is 0.48%.
